The values that follow come from PubChem BioAssay AID686979 (National Center for Advancing Translational Sciences (NCATS), 2013).

About 50,000 (12%) of roughly 420,000 compounds were called active. About 26% were inconclusive and are not listed. This is one part of a sample in which actives are shown more often than they occur. Unmarked numbers belong to inactive results. Calls come from the whole dose curve; as a rule, active = well fitted inhibition curve with a large enough effect; inconclusive = small, poorly fitted or top-dose-only effect; inactive = flat fitted curve, though single readings scatter.
% is set by controls: 0 for no effect and ±100 for the full control effect; potency is the fitted concentration of half-maximal effect.

A short description of the test: qHTS for Inhibitors of human tyrosyl-DNA phosphodiesterase 1 (TDP1): qHTS in cells in presence of CPT. Note: nearly all actives have a fitted effect of over 55% in size. As to conditions: chicken DT40 Tdp1-/-;hTDP1 cells + 20 nM CPT, ATP luminescence, 48 h; series mostly up to 46.2 µM; activity change, negative = growth inhibition: at the top concentration. The gist of the method:
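Chicken DT40 Tdp1-/- cells stably complemented with human TDP1 were seeded at 400 cells/well in medium containing 20 nM camptothecin, exposed to pin-transferred compounds, and grown at 37 °C for at least 48 hr. Viability was read as ATP luminescence.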
(In general: qHTS replaces the single test concentration by a dilution series.)
Turning to `O=C(CCNC(=O)c1ccc(Br)cc1)NCC(c1ccco1)N1CCCCC1` (stereo not drawn), the “activity change, negative = growth inhibition” value was -17.1%.

With `CCCCCC1CC(COc2ccccc2)OC1=O` (stereo not drawn), the “activity change, negative = growth inhibition” value is 6.66%.

Take `O=C(COc1ccc(Cl)cc1[N+](=O)[O-])N1CCCCC1`: the “activity change, negative = growth inhibition” value is -12.8%.

Consider `Nc1[nH][nH]c(=O)c1N=Nc1ccc2c(c1)OCO2`, for which the “activity change, negative = growth inhibition” value is -26.6%.

Turning to `COc1ccccc1C1=Nc2cccc3cccc(c23)N1`, the Potency was 5.17 µM (active).

For the molecule `COc1ccc(C2CC(c3cccs3)=NN2C(=O)CSc2nnc(N)s2)cc1OC` (stereo not drawn), the “activity change, negative = growth inhibition” value was 2.09%.

Regarding `CC(C)Oc1ccc(C(=O)Nc2cc(=O)n(C)c(=O)n2C)cc1`, the “activity change, negative = growth inhibition” value was 18.5%.

For the molecule `Cc1ccc(S(=O)(=O)c2cn(Cc3ccccc3)c3cc(N4CCCC4)c(F)cc3c2=O)c(C)c1`, the Potency was 20.6 µM (active).

`Cc1ccc(CN2CCN(c3ccccc3Cl)CC2)o1`: the “activity change, negative = growth inhibition” value is -0.0371%.

For `COc1ccc(/C=N/NC(=O)c2cccc(C(F)(F)F)c2)cc1`, the “activity change, negative = growth inhibition” value is 0.721%.

`CC12CCC(C(=O)N(NC(=O)c3ccccc3O)C1=O)C2(C)C` (stereo not drawn): the Potency was 20.6 µM (active).

With `Cc1cccc(-c2nnc(SCC(=O)O)n2Cc2ccccc2)c1`, the “activity change, negative = growth inhibition” value is 2.29%.

`COc1ccc(-c2nc(CS(=O)CC(=O)NCc3ccccc3)c(C)o2)cc1OC` (stereo not drawn): the “activity change, negative = growth inhibition” value is -20.6%.

Take `COc1ccc(CCNC(=O)CN2C(=O)COc3ccc(S(=O)(=O)N4CCCC4)cc32)cc1OC`: the “activity change, negative = growth inhibition” value is -11%.

In the case of `COc1ccccc1N(CC(=O)Nc1ccccc1C(=O)N1CCCC1)S(C)(=O)=O`, the “activity change, negative = growth inhibition” value is 8.7%.

With `CCn1c(CC(=O)Nc2ccccc2C)nnc1SCC(=O)NC1=NCCS1`, the “activity change, negative = growth inhibition” value is -4.53%.

For the molecule `O=C(Oc1ccccc1Cl)c1ccc(N2CCOCC2)c([N+](=O)[O-])c1`, the “activity change, negative = growth inhibition” value is -13.1%.

Consider `Cc1c(Cl)cccc1NC(=O)NCc1ccc(C)n1C`, for which the “activity change, negative = growth inhibition” value is 0.371%.

As to `Cc1ccc(C(=O)OCC(=O)Nc2ccc(Cl)cn2)cc1S(=O)(=O)N1CCOCC1`, the “activity change, negative = growth inhibition” value is -6.23%.

As to `Cc1ccc2oc(C(=O)N3CCN(C)C[C@@H]3C(C)C)c(C)c2c1`, the “activity change, negative = growth inhibition” value was -28%.

Consider `CCN(CC)C(=O)CS(=O)CC(=O)Nc1cc(OCCOC)c(Cl)cc1Cl` (stereo not drawn), for which the “activity change, negative = growth inhibition” value was -0.33%.

In the case of `O=C(N/N=C/c1ccccn1)c1ccc(S(=O)(=O)N2CCCCCC2)cc1`, the “activity change, negative = growth inhibition” value is -12.5%.

As for `COc1ccc(CNC(=O)c2cc(=O)c3c(C)cc(C)cc3o2)cc1`, the “activity change, negative = growth inhibition” value was -3.72%.

As for `CCCCCCCNC(=O)C1(CC2CC(c3cccc(Br)c3)=NO2)CCN(C(=O)c2cc(OCC)c(OCC)c(OCC)c2)CC1` (stereo not drawn), the Potency is 23.1 µM (active).

For `CC(C(=O)N1CCN(c2ccccc2F)CC1)c1ccc([N+](=O)[O-])cc1` (stereo not drawn), the “activity change, negative = growth inhibition” value was -25.5%.

Take `O=C(NC1CCCCC1)c1ccc(Cn2c(SCc3ccccc3)nc3cccnc32)cc1`: the “activity change, negative = growth inhibition” value was -23.4%.

On to `Cc1ccccc1N1CCN(C(=O)c2cccnc2)CC1`, for which the “activity change, negative = growth inhibition” value was -0.308%.

`Cc1cccn2c(=O)c(C(=O)NC(C)c3ccccc3)cnc12` (stereo not drawn): the “activity change, negative = growth inhibition” value was -4.93%.

`O=C1CC(=O)Nc2cc(S(=O)(=O)N3CCN(c4cccc(C(F)(F)F)c4)CC3)ccc2N1`: the “activity change, negative = growth inhibition” value is 5.71%.

In the case of `Cc1ccc(Nc2c3c(nc4ccccc24)CCC3)cc1`, the Potency is 11.6 µM (active).

As to `O=C(c1ccc(Br)o1)N1CCN(CCOc2ccccc2)CC1`, the “activity change, negative = growth inhibition” value was -15.3%.

Regarding `FC(F)(F)Oc1ccccc1C(c1nnnn1C1CCCCC1)N1CCN(C/C=C/c2ccccc2)CC1` (stereo not drawn), the Potency was 18.4 µM (active).

Regarding `O=C(NCc1ccc2c(c1)CCN2C(=O)c1ccccc1)Nc1cc(F)ccc1F`, the Potency is 16.4 µM (active).

On to `O=C(O)c1cc([N+](=O)[O-])c(Nc2cccc3ccccc23)c([N+](=O)[O-])c1`, for which the “activity change, negative = growth inhibition” value was -27.4%.

Regarding `O=c1c2ccccc2nc2n1C(CSCc1cccc(C(F)(F)F)c1)CS2` (stereo not drawn), the Potency is 3.66 µM (active).

`C#CCOCCOCCOCCNc1nc(N2CCN(C(=O)C([C@@H](C)CC)n3cc(C(N)COC(=O)C(F)(F)F)nn3)CC2)nc(N2CCN(C(=O)[C@H](CCCCN)n3cc(C(N)CC(C)C)nn3)CC2)n1` (stereo partly drawn): the “activity change, negative = growth inhibition” value was -11.4%.

For the molecule `ClC/C=C/C[n+]1ccccc1Cl`, the “activity change, negative = growth inhibition” value was -26.5%.

As for `CCN1CCN(CCNC(=O)c2ccc3c(c2)NC(=O)/C(=C\c2cccc(Cl)c2)S3)CC1`, the Potency was 23.1 µM (active).

With `COc1cc(CNCc2ccc3c(c2)OCO3)c([N+](=O)[O-])cc1OC`, the “activity change, negative = growth inhibition” value was -5.01%.

Consider `CC1(C)CC(=O)C(C=NCCN2CCN(C(=S)Nc3cccc(Cl)c3)CC2)=C(O)C1`, for which the “activity change, negative = growth inhibition” value was 0.286%.

As for `Cc1ccccc1OCC(=O)NNC(=O)c1cc(S(=O)(=O)N(C)C)ccc1N1CCCC1`, the “activity change, negative = growth inhibition” value was -16.2%.

On to `COc1ccc(C(CC(=O)N2CCN(c3ccccc3)CC2)c2c(O)cc(OC)cc2OC)cc1` (stereo not drawn), for which the “activity change, negative = growth inhibition” value was -12%.

Consider `CC(C)C[C@H](CO)Nc1nc(N(C)c2cccc(Cl)c2)c2ncn(C(C)C)c2n1`, for which the Potency is 16.4 µM (active).

Take `COc1ccc(CNC(=O)COC(=O)CCS(=O)(=O)c2ccc(C)cc2)cc1OC`: the “activity change, negative = growth inhibition” value is 4.42%.

`Cc1ccc(S(=O)(=O)N2CCCCC2)cc1NC(=O)CCNC(=O)c1ccccc1`: the “activity change, negative = growth inhibition” value was -16.1%.

`CCOC(=O)c1cn[nH]c1NC(=S)Nc1ccccc1`: the “activity change, negative = growth inhibition” value is -2.15%.

Regarding `CC1(C)N=C(N)NC(Nc2ccc(Cl)cc2)=N1`, the “activity change, negative = growth inhibition” value was -13.1%.

As to `CCCCC1S/C(=N/N=C/c2cccs2)NC1=O` (stereo not drawn), the “activity change, negative = growth inhibition” value was -15.9%.

With `C/C(CC(=O)NC(C)c1ccccc1)=N\NC(N)=S` (stereo not drawn), the “activity change, negative = growth inhibition” value is 3.94%.

`O=C(Oc1ccc([N+](=O)[O-])cc1)c1ccc2ccccc2n1`: the “activity change, negative = growth inhibition” value was -16.8%.

Regarding `CC(C)CC(O)C1CCN(C(=O)CCc2nnc(-c3ccc4c(c3)OCO4)o2)CC1` (stereo not drawn), the “activity change, negative = growth inhibition” value is -6.86%.

`O=C(c1ccccc1)c1ccc(OCC(O)CN2CCCC2)cc1` (stereo not drawn): the “activity change, negative = growth inhibition” value was -0.0362%.

With `CC(C)=CCc1ccc(O)c(=O)cc1C(C)C`, the Potency was 20.6 µM (active).

For `COc1cccc(NC(=O)C(C)Oc2ccccc2)c1` (stereo not drawn), the “activity change, negative = growth inhibition” value is -5.7%.

For the molecule `C/C(CCc1ccccc1)=N\NC(=O)c1ccc(CN2CCOCC2)cc1`, the “activity change, negative = growth inhibition” value is -2.29%.

Consider `COCCn1c(SCc2nc3cc(OC)c(OC)cc3c(=O)[nH]2)nnc1-c1ccncc1`, for which the “activity change, negative = growth inhibition” value is -23.8%.

As for `COCC(C)NC(=O)COc1nncc2ccccc12` (stereo not drawn), the “activity change, negative = growth inhibition” value was -4.2%.

For `COc1cc(OC)c(NC(=O)c2cc(S(=O)(=O)N3CCCC3)cn2C)cc1Cl`, the “activity change, negative = growth inhibition” value was 1.61%.

With `S=C(NCc1ccco1)Nc1ccc2c(c1)OCCO2`, the “activity change, negative = growth inhibition” value was -11.7%.

As to `Cc1ccc(NS(=O)(=O)c2ccc3c(c2)CC(=O)N3)cc1Cl`, the “activity change, negative = growth inhibition” value is -1.76%.

As for `COC(=O)[C@H](Cc1ccccc1)NC(=O)Nc1ccc(OC)cc1`, the “activity change, negative = growth inhibition” value was -1.58%.

In the case of `CC(C)=CCN1CCC2(CCc3ccccc32)CC1`, the Potency was 11.6 µM (active).

Consider `COc1ccc(C(CC(=O)Nc2ccc(C)cc2)NC(=O)C(F)(F)F)cc1` (stereo not drawn), for which the “activity change, negative = growth inhibition” value was 3.04%.
